Only some compounds are listed: those with a hit (about 6.9% of all), similar ones and a draw of the others.
Cy5 interf NS3h – Cy5 fluorescence quenchers or enhancers, artefact control for HCV NS3 helicase inhibitor project, biochemical, ChemBridge library, Cy5 readout. Cy5-dT15 DNA with NS3h, fluorescence interference; actives lie on both sides; signal over control mean, under 1 quenches. fluorescence interference ratio at 100 µM. actives 6% (n = 16,000);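 active = compound fluorescence over control fluorescence at most 0.8, a quencher, or at least a set upper limit, an enhancer; inactive = ratio between 0.8 and the set upper limit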
HCV NS3h FP – HCV NS3 helicase inhibitors, primary screen, biochemical, fluorescence polarization, ChemBridge library; Hepatitis C virus NS3 helicase; NS3h Cy5-dT15 DNA binding; inhibition, % at 100 µM; actives 1.6% (n = 16,000); AID 687043, 2013;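 active = inhibition above the average over every tested compound plus 3 SD, cut at about 40% in these data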
An asterisk follows results filed as active.

SMILES	Cy5 interf NS3h	HCV NS3h FP
O=C(OCCN1CCOCC1)c1ccc(Cl)cc1	0.95	-10
Cc1ccc(/C(N)=N\OC(=O)c2ccc(Cl)cc2Cl)cc1	0.91	8
CCC(=O)Nc1cccc2c1C(=O)c1ccccc1C2=O	1.1	11
Cc1cccc(NCCC(=O)c2cccs2)c1C	0.78*	7
O=C(COc1ccccc1[N+](=O)[O-])Nc1ccc2oc(-c3ccccc3Br)nc2c1	1.1	-20
Cn1c(=O)cc(-c2ccccc2)c2ccccc21	0.69*	14
COc1cccc(CN2CCN(S(C)(=O)=O)CC2)c1	0.77*	4
Cc1ccc(-c2cc(C(F)(F)F)n3ncc(C(=O)N4CCN(c5ccc(F)cc5)CC4)c3n2)cc1	0.61*	10
O=C1NC(=O)N(c2ccccc2F)C(=O)/C1=C/c1ccc(OCc2cccc(C(=O)O)c2)cc1	1.1	33
COc1ccccc1NC(=O)C(=O)NCCO	1	0
Cc1ccc(CSc2nnc(-c3cccc(F)c3)n2-c2ccccc2)cc1	0.88	4
Cc1nc2ccccc2n1S(=O)(=O)c1ccc(Br)cc1	0.98	-2
O=C(O)c1ccccc1NC1=C(Cl)C(=O)N(c2cccc(Cl)c2)C1=O	1.1	8
CCCC1C(c2ccccc2)NC(c2ccccc2)C(C)C1(O)CCC (stereo not given)	1	16
CCCc1noc(-c2ccccc2Cl)n1	0.76*	2
CCOC(=O)c1ccc(-c2ccc(C(=O)Nc3ccc(-c4nc5ccccc5s4)c(O)c3)o2)cc1	0.99	-5
O=C1NC(=O)C(=Cc2ccc(-c3cc(Cl)c([N+](=O)[O-])cc3Cl)o2)C(=O)N1	0.04*	-141
O=C1c2cccc3cccc(c23)C(=O)N1/N=C\c1ccc(Br)cc1	0.86	-53
COC(=O)c1ccc(OCC(O)CN(C)C)cc1 (stereo not given)	0.76*	10
CC1(C)CC(=O)C2=C(C1)c1c(ccc3ccccc13)NC2c1ccccc1F (stereo not given)	0.75*	21
CCOC(=O)c1c(NC(=O)C(OC(C)=O)c2ccccc2)sc2c1CCC2 (stereo not given)	1.1	6
O=C1NC(=Nc2cccnc2)S/C1=C\c1cccc(F)c1	0.8*	-26
COc1ccc(C2C(C(=O)OC(C)C)=C(C)N=c3s/c(=C\c4ccc(Br)o4)c(=O)n32)cc1 (stereo not given)	1	1
Cc1cccc(/C(N)=N\OC(=O)c2cccc(I)c2)c1	0.94	10
O=C(COc1cccc2ccccc12)NCCO	0.74*	15
SMILES	Cy5 interf NS3h	HCV NS3h FP
CCOc1ccccc1NC(=O)c1cc(C(=O)O)ccc1C(=O)O	0.97	8
O=C1/C(=C\c2ccc(-c3ccc([N+](=O)[O-])cc3Br)o2)SC(=S)N1Cc1ccccc1	0.97	29
Cc1cccc(-c2nc3cc(NC(=O)COc4ccccc4[N+](=O)[O-])ccc3o2)c1	0.52*	14
CCN1C(=O)N(C)C2C1N(C)C(=O)N2CC (stereo not given)	1.1	0
CCOC(=O)C1=C(CC)NC2=C(C(=O)CC(C)(C)C2)C1c1ccc(Cl)cc1Cl (stereo not given)	0.85	-3
COC(=O)c1ccccc1NC(=O)c1cc2nc(-c3ccccc3)cc(C)n2n1	0.73*	14
COC(=O)c1ccc(/C=C(\C#N)C(=O)Nc2ccc(F)cc2)cc1	0.98	10
O=C(Nc1ccc(Cl)cc1)Nc1nnc(Cc2ccc(Cl)cc2)s1	1.1	-2
COc1ccc(NC(=O)c2ccc(C)c([N+](=O)[O-])c2)cc1	0.74*	13
CCN1C(=O)/C(=C\c2cccc(OCCOc3cccc(OC)c3)c2)SC1=S	1	7
O=C(Nc1ccccc1C(=O)Nc1ccccn1)c1ccco1	1.1	42*
Cc1cc(Cl)ccc1OCC(=O)Nc1ccc(Cl)cn1	1	11
CCOc1ccc(/C=N\N2C(=O)C3C(C2=O)C2C=CC3C23CC3)cc1OC (stereo not given)	1	-2
CCCOc1ccc(C(=O)Nc2ccccc2C(=O)OC)cc1	0.7*	13
CCC(=O)Nc1ccc(NC(=O)c2cccc(Cl)c2Cl)cc1	1	16
O=C(/C=C/c1ccc(-c2cccc([N+](=O)[O-])c2)o1)c1cccs1	1.1	-5
S=C(c1cccc(OCc2ccccc2)c1)N1CCOCC1	0.64*	28
COc1ccc2occ(C(=O)c3ccc([N+](=O)[O-])cc3)c2c1	1	5
COc1ccc(NC(=O)CN(c2cccc([N+](=O)[O-])c2)S(=O)(=O)c2ccccc2)cc1	1	-2
CN1C(=O)/C(=C\c2ccc(OCCOc3ccc([N+](=O)[O-])cc3)cc2)SC1=S	1.2	8
CN(C)CC#CC(O)(c1ccccc1)c1ccccc1	1	-20
O=C(Nc1ccccc1C(=O)Nc1ccccn1)c1ccccc1F	0.95	9
COc1ccccc1N1CCN(C(=O)c2ccc(N(C)C)cc2)CC1	0.66*	-2
CCN(CC)/C(=C\C(=O)c1ccc(C)cc1)c1ccccc1	0.91	-4
COc1ccc(C2NC(c3ccc(OC)cc3)C3CCCC2C3=O)cc1 (stereo not given)	1	6
SMILES	Cy5 interf NS3h	HCV NS3h FP
CC1(C)CC(=O)C2=C(C1)OC1=C(C(=O)CC(C)(C)C1)C2c1cccc([N+](=O)[O-])c1	1	15
O=c1cc(-c2ccccc2)nc2cc(-c3cccc(Cl)c3)[nH]n12	1.2*	-58
COc1ccc(S(=O)(=O)Nc2ccc(C(N)=O)cc2)cc1	1	2
CCN(CC)c1ccc(NC(=O)c2ccc(Br)cc2)cc1	1	8
CS(=O)(=O)N1CCN(C(=O)c2ccc(-c3ccccc3)cc2)CC1	0.62*	0
O=[N+]([O-])c1cccc(S(=O)(=O)Nc2ccc(O)c(Cl)c2)c1	0.83	5
Cc1cc(/C=C2\C(=O)NC(=S)N(c3ccc(Br)cc3)C2=O)c(C)n1C	1.2	33
Cc1cccc(N2C(=O)NC(=O)/C(=C\c3ccc(OCc4cccc(C(=O)O)c4)cc3)C2=O)c1	1.3*	16
CCOC(=O)C1=C(C)NC(C)=C(C(=O)OC)C1c1ccco1 (stereo not given)	0.91	-3
O=C(Nc1ccc(N2CCOCC2)cc1)c1ccc2c(c1)OCCO2	1	-4
O=C(/C=C/c1ccc(-c2ccc(Cl)cc2Cl)o1)c1ccco1	1.1	12
CCOc1ccc(C(=O)Nc2ccc(C)cc2[N+](=O)[O-])cc1Cl	1	7
C=CCSC1=C(C#N)C2(CCCCC2)C(C#N)C(=O)N1 (stereo not given)	1	3
COc1ccc(C2C(=C(O)c3ccccc3)C(=O)C(=O)N2c2cccnc2)cc1OC (stereo not given)	1	-5
CCOC(=O)COc1ccc(/C=C2\C(=O)NC(=O)N(c3ccc(C)cc3)C2=O)cc1OC	1	5
O=C(NCCNc1ccc(Cl)cc1[N+](=O)[O-])c1ccccc1Cl	0.98	17
CCCOC(=O)c1ccc(NC(=O)c2ccc(C)c([N+](=O)[O-])c2)cc1	0.96	14
Cc1ccccc1/C=C1\SC(=S)N(C(C(=O)O)C(C)C)C1=O (stereo not given)	1	8
